High-throughput results (PubChem)
CYP2C9 inh = blocks human cytochrome P450 2C9. 20% of 96,000 active. inhibition, % at 5 µM. CYP2C9 Supersomes, luciferin-H conversion, luminescence;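 active = blocking of liver enzyme CYP2C9 beyond about 50% at 5 µM, limit read from the data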
D1 allo mod = D1 dopamine receptor (human) allosteric modulation | HEK293 D1, CRE-luciferase, dopamine EC30 potentiation; actives deviate in either direction | B-score at 10 µM | 5.9% of 58,000 active | AID 641;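 active = luminescence count or its row- and column-corrected plate score outside the 99.7% band of the plate's sample wells, on either side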
CYP2C19 inhib = blocks human cytochrome P450 2C19. P33261. CYP2C19 Supersomes, luciferin-H EGE luminescence, 30 min. inhibition, % at 5 µM. 21% of 96,000 active;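 active = CYP2C19 inhibition above a set limit at 5 µM in the primary screen, cut at about 50% in these data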
CYP2C9 act = increases human cytochrome P450 2C9 activity. P11712. recombinant CYP2C9, luciferin-H conversion, luminescence; hits give high values; factor 1 = untreated enzyme, 0 = blocked. activation factor at 5 µM. 1.4% of 96,000 active;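 active = activation factor of 2 or more for CYP2C9 at a 5 µM dose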
hDAT+cocaine = modulates human dopamine transporter uptake under cocaine. LLC-PK1 hDAT cells, [14C]-dopamine uptake with cocaine IC80; actives deviate in either direction. B-score at 10 µM. 1.3% of 110,000 active;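 active = Z score or B-score, a plate-position-corrected score, falls beyond the plate's 99.7% confidence bounds, in either direction; inactive = both scores lie inside the 99.7% bounds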
Target sequence (Q01959 whole entry, looked up): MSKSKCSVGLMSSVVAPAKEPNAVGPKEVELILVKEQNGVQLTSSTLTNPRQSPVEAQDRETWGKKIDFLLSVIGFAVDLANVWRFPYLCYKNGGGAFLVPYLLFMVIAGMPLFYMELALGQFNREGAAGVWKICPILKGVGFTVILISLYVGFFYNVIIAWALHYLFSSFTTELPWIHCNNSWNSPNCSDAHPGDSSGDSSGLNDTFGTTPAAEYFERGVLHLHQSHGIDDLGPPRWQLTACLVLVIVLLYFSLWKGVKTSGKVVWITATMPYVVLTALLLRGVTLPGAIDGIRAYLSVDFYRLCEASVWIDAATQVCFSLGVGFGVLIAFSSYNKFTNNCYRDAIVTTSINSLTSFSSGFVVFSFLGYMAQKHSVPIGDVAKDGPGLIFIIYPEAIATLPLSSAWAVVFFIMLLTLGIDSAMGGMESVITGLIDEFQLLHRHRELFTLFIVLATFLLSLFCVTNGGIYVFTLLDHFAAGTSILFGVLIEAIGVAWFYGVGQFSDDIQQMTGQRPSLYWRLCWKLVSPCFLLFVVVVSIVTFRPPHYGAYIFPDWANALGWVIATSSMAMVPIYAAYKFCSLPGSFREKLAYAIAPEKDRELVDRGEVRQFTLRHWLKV
CYP2C19 activ = activators of human cytochrome P450 2C19; P33261; recombinant CYP2C19, luciferin-H EGE luminescence; hits give high values; 0 = fully inhibited enzyme, 1 = untreated enzyme; activation factor at 5 µM; 96,000 tested, under 10 active;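 active = activation factor of at least 2 at 5 µM in the primary screen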
Hits are given with their value; - = inactive; . = no result given. Shown are actives, neighbours in structure and some others; about 28% of the full set was active somewhere.

SMILES | CYP2C9 inh | D1 allo mod | CYP2C19 inhib | CYP2C9 act | hDAT+cocaine | CYP2C19 activ
COC(=O)c1sccc1NS(=O)(=O)c1ccc(OC)cc1 | - | - | - | - | - | -
O=C(c1cc2ccccc2o1)c1nc2c(n1O)CCCCC2 | - | - | - | - | - | -
COc1ccccc1-n1c(=O)[nH]c2c(C(N)=O)nc(C3CCCCC3)nc21 | - | - | - | - | - | -
Cc1ccc(NC(=O)c2nc[nH]c2C(=O)N2CCN(c3ccccc3)CC2)cc1 | . | . | . | . | - | .
O=C(OCCn1cncn1)c1cc2ccccc2oc1=O | - | - | - | - | - | -
CCOc1ccccc1NC(=O)NC1CCN(CC(=O)Nc2ccc3c(c2)OCCO3)CC1 | - | - | 58.9 | - | - | -
CN(C)/C=C(/C#N)C(=O)c1cccc(Oc2ccc(C(C)(C)C)cc2)c1 | - | . | 77.5 | - | - | -
O=C(Nc1ccccc1C(=O)O)c1cncc(Br)c1 | 60 | . | - | - | - | -
CCc1ccc(CNc2ccc3c(c2)ncn3C)cc1 | - | - | 70 | - | - | -
CCOC(=O)Cn1cc(C(=O)c2ccco2)c2ccccc21 | 84.5 | - | 81.4 | - | . | -
CCOc1ccccc1NC(=O)c1ccccc1NS(C)(=O)=O | 96 | - | - | - | - | -
CCC(=O)N(Cc1cc2cc(OC)ccc2[nH]c1=O)c1cc(C)ccc1C | - | - | - | - | - | -
COC(=O)c1cc2n(n1)CCN(Cc1ccc(F)cc1)C2=O | - | . | - | - | - | -
COc1ccc(OC)c2[nH]c(=O)c(CCNC(=O)c3cc4ccccc4o3)cc12 | - | - | 63.2 | - | - | -
Cn1c(CNC2CCCCC2)c(C#N)c2ccccc21 | - | . | 55 | - | - | -
CC1=C(CC/C(C)=N/NC(N)=S)C(C)(C)CCC1 | . | . | . | . | - | .
CCc1ccc(CN(C)CCc2ccccn2)cc1 | - | - | 89 | - | - | -
CC(=O)N1CCc2cc(S(=O)(=O)NCCC(=O)NCCc3ccc(C)cc3)ccc21 | 58.8 | - | - | - | - | -
CCc1ccc(N(CC(=O)Nc2nc3ccc(C)cc3s2)S(=O)(=O)c2c(C)noc2C)cc1 | 93 | . | 58 | - | - | -
CCO[C@H]1OC(C(=O)O)=C[C@@H](C(C)(C)C)[C@@H]1CCCO | . | . | . | . | - | .
Cc1ccc(C(=O)OCC(=O)Nc2sccc2C(N)=O)cc1NC(=O)c1ccco1 | 94 | . | - | - | - | -
CCc1c(C)[nH]c2c(C)cccc2c1=O | - | . | - | - | - | -
COc1ccc(Oc2c(C=O)c3ccccc3n2C)cc1 | - | . | 69 | - | - | -
Nc1[nH]c(=O)ncc1F | . | . | . | . | - | .
COc1ccc(-n2ncc3c(N4CCC(C)CC4)ncnc32)cc1 | . | -5.8 | . | . | . | .
SMILES | CYP2C9 inh | D1 allo mod | CYP2C19 inhib | CYP2C9 act | hDAT+cocaine | CYP2C19 activ
CCOc1cc(CNCc2ccccn2)ccc1OCC(=O)NC1CCCCC1 | - | . | - | - | - | -
CCC(C)SCc1nc2ccccc2[nH]1 (stereo not given) | - | - | 93.1 | - | - | -
CCOC(=O)C1CCN(S(=O)(=O)Cc2ccccc2)CC1 | 69 | . | - | - | - | -
CCCN(Cc1cc2ccc(C)cc2[nH]c1=O)S(=O)(=O)c1ccccc1 | 97.4 | . | - | - | - | -
O=C(CSc1ncn(-c2ccccc2)n1)c1cccs1 | 71 | - | 94 | - | - | -
CC(C)N=C(Nc1ccc(Cl)cc1)c1cccnc1 | - | . | - | - | - | -
CC(C)NC(=O)c1ccc(OC2CSC2)cc1 | - | . | - | - | - | -
CC1(C)CN(c2ccccc2)N(Cc2ccc(F)cc2)C1=O | - | . | 60.0 | - | - | -
O=C(Nc1cccc(C(F)(F)F)c1)c1ccco1 | - | - | - | - | - | -
CCN(c1ccc(OC)cc1)S(=O)(=O)c1ccc2c(c1)CCN2C(=O)CCC(=O)O | 70 | - | - | - | - | -
COc1ccc(CCN(Cc2cc3cc4c(cc3[nH]c2=O)OCO4)C(C)=O)cc1OC | - | - | - | - | . | -
CCCCOC(=O)CN1C(=O)c2ccc(C(=O)OCCCC)cc2C1=O | 70 | - | 88 | - | - | -
Cc1cc(OCC(=O)Nc2ccc(S(=O)(=O)N3CCN(C)CC3)cc2)ccc1Cl | . | . | . | . | - | .
CC(C)(Oc1ccc(Cl)cc1)C(=O)N/N=C/c1cn[nH]c1-c1ccccc1 | 72 | . | 72 | - | - | -
O=C(Nc1ccc(F)cc1F)c1sccc1SCc1cccc(C(F)(F)F)c1 | 57.9 | . | - | - | . | -
CC(C)c1cc(C(C)C)c(S(=O)(=O)N2c3ccccc3[C@@]3(Br)C[C@H]4C(=O)N[C@@H](Cc5ccccc5)C(=O)N4[C@@H]23)c(C(C)C)c1 | . | . | . | . | - | .
Cc1noc(C)c1CSc1nc2sc3c(c2c(=O)n1C)CCCC3 | - | . | - | - | - | -
Cc1nnsc1SCCNC(=O)c1ccc(F)cc1 | - | . | 80 | - | - | -
Cc1nc2ccccn2c1-c1csc(NCc2ccco2)n1 | 59 | -3.3 | 72 | - | - | -
COCc1c(C(=O)N2CCN(c3ccc(C(F)(F)F)cn3)CC2)oc2ccccc12 | - | . | 80 | - | - | -
Cc1ccc(SCc2cn3c(C)csc3n2)cc1 | - | -4.6 | 90 | 2.9 | - | -
CN1CCN(S(=O)(=O)c2ccc(NC(=O)c3ccc(Br)s3)cc2)CC1 | 59.4 | -3.95 | 51.8 | - | - | -
O=C(CSCC(=O)Nc1nccs1)Nc1ccccc1 | - | - | - | - | - | -
COc1nnc(-c2ccc(N3CCCCC3)c(N)c2)c2ccccc12 | . | - | . | . | - | .
COc1cccc(-c2nn(C)c3sc(C(=O)N4CCN(c5ccccn5)CC4)cc23)c1 | 80.2 | - | - | - | - | -
SMILES | CYP2C9 inh | D1 allo mod | CYP2C19 inhib | CYP2C9 act | hDAT+cocaine | CYP2C19 activ
O=C(Nc1nccs1)c1ccc(S(=O)(=O)NCC2CCCCC2)cc1 | - | - | - | - | . | -
O=C(Nc1ccc(-c2csc(Nc3ccc(Cl)cc3)n2)cc1)c1cccc(C(F)(F)F)c1 | . | . | . | . | - | .
C=CCNC(=O)C(=O)c1cccn1-c1ccsc1C(=O)OC | - | . | 93.2 | - | - | -
COC(=O)c1ccccc1NC(=O)COC(=O)c1cccnc1 | - | - | - | - | - | -
COCCCNC(=O)c1ccc2c(c1)OCO2 | - | - | - | - | - | -
c1ccc2c(SCc3cn4cccnc4n3)ncnc2c1 | - | - | 54 | - | - | -
COc1ccc(OC)c(S(=O)(=O)Nc2c(F)cccc2F)c1 | - | - | - | - | - | -
N#Cc1nc(-c2ccccc2)oc1N1CCCCC1 | - | - | - | - | - | -
O=C1NC2NC(=O)N(C(Cc3ccccc3)C(=O)O)C2N1 (stereo not given) | - | - | - | - | - | -
